# High-throughput results from PubChem.
# Hits are enriched below; roughly 3.5% of the tested compounds scored in any of these assays.
# PPC-1+TRAIL kill: kills PPC-1 cancer cells in the presence of TRAIL; PPC-1 cells + TRAIL, ATPLite viability luminescence; cell killing (% activity), % at 4 µM or 5 µM; 220,000 compounds, 0.41% hits;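 active = cell killing above 50% in the first pass at 4 µM, then a duplicate retest at 5 µM averaging 50% or more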;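 note: plate controls were cells with TRAIL plus DMSO for no effect and medium-only wells lacking cells for full effect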
# TRAIL sens C8: caspase-8 TRAIL sensitization | NB7+C8 cells + TRAIL, ATPlite viability luminescence | inhibition (viability loss, TRAIL sensitization), % at 10 µM | 360,000 compounds, 1% hits;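 active = compounds causing at least 50% loss of cell viability in the single-dose screen, relative to plate controls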
# TROY NFkB inh: blocks TROY-dependent signaling in reporter cells; Q293 LMP1-TROYcd NF-kB luciferase reporter, 4 h; inhibition, % at 10 µM; 360,000 compounds, 0.98% hits;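 active = compounds whose plate-normalised and pattern-corrected inhibition of the luciferase reporter signal at the single screening dose is 50% or more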
# HSP90 refold inh: blocks HSP90-mediated luciferase refolding in reticulocyte lysate; Rabbit reticulocyte lysate, luciferase refolding luminescence, 3 h; inhibition, % at 5.6 µM; 290,000 compounds, 0.91% hits; AID 1789;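 active = inhibition above the screen-wide mean plus 3 SD, computed separately per campaign, cut at about 16% in these data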;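 note: 0% = DMSO wells and 100% = 60 µM geldanamycin wells; inhibitors lower the luminescence because luciferase stays unfolded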
# TWEAK-Fn14 inh: inhibitors of TWEAK-Fn14 interaction signaling; TWEAK-stimulated Fn14 reporter cells, luciferase luminescence, 8 h; inhibition, % at 10 µM; 360,000 compounds, 2% hits; in the data active = inhibition above about 50%
# Platelet DG rel: platelet dense granule release activity. inhibition, %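 (compounds screened at 7.5 µM in platelet-rich plasma)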. 300,000 compounds, 0.22% hits. AID 1663. human platelet-rich plasma, SFLLRN dense granule ATP release, luminescence;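 active = mean replicate score, as percent of positive control, at or above 50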
# * marks the source's active call; other numbers are inactive results; . = not tested or not shown.
SMILES,PPC-1+TRAIL kill,TRAIL sens C8,TROY NFkB inh,HSP90 refold inh,TWEAK-Fn14 inh,Platelet DG rel
N#Cc1c(Cl)nsc1NC(=O)c1ccccc1,17.3,44.5,21.6,4.8,41.9,2.0
COC(=O)/C(=N/Nc1ccccc1OC)N1CCCc2ccccc21,21.6,9.4,14.0,1.2,-0.8,-2.7
Cc1ccc(S(=O)(=O)Nc2ccc(Cl)cc2)cc1NC(=O)Cn1cnc2c1c(=O)n(C)c(=O)n2C,-4.9,2.9,42.9,1.4,88.9*,-0.2
O=C(NCCc1ccccc1)C1CCCN1C(=O)Nc1ccc(Cl)cc1 (stereo not drawn),.,-2.7,-6.9,-1.5,13.1,10.7
Cc1cn([C@H]2C[C@H](O)[C@@H](CNCC3=Cc4cc(O)ccc4OC3)O2)c(=O)[nH]c1=O,.,-3.3,-11.9,.,5.9,.
Oc1ccc(C[C@H]2CNC(=S)N2CC2CCCN2C[C@H](Cc2ccc(O)cc2)N2C[C@H](Cc3ccc(O)cc3)N(CC3CCCCC3)C2=S)cc1 (stereo partly drawn),.,19.4,44.9,.,96.4*,.
O=C(c1cc2nc(-c3ccc(F)cc3)cc(C(F)(F)F)n2n1)N1CCCCC1c1cccnc1 (stereo not drawn),15.4,21.9,45.2,3.5,61.4*,0.3
Cc1cc(C)n(-c2cccc(C(=O)O)c2)n1,0.5,5.3,18.5,2.0,79.5*,-0.8
C/C(=C(/NC(=O)c1ccccc1)C(=O)O)c1ccco1,14.5,10.7,6.0,3.0,86.7*,-0.8
Oc1ccc(/C=N/Nc2ccccc2)cc1,8.8,1.2,-5.8,1.6,2.9,-0.6
O=C(Nc1ccc(N2CCOCC2)c(S(=O)(=O)Nc2ccccc2Cl)c1)c1ccc(F)cc1,.,5.7,8.5,.,-9.4,.
CCOc1ccc(S(=O)(=O)N2CCN(C(=O)c3ccc(-n4cncn4)c([N+](=O)[O-])c3)CC2)cc1,.,-4.6,7.6,.,4.5,6.4
Cc1ccc(CCNC(=O)C2CCN(c3nn4c(=O)cc(C)nc4s3)CC2)cc1,32.7,8.3,-13.3,-1.4,10.9,-0.3
COCc1cc(CN2CCN(Cc3ccsc3)C(CCO)C2)ccc1OC (stereo not drawn),.,0.1,2.7,-3.4,19.5,-1.7
Cc1cc(OCC(=O)N2CCOCC2)ccc1NC(=O)c1ccccc1C,.,42.2,9.1,0.8,1.3,-0.4
CCc1ccccc1OCCCCN1CCCCC1,.,5.1,-9.8,3.7,5.1,1.3
CN(C(=O)COC(=O)/C=C/c1cn(-c2ccccc2)nc1-c1ccc2c(c1)OCCO2)C1CCS(=O)(=O)C1 (stereo not drawn),24.9,17.3,12.8,1.9,2.3,-3.8
c1ccc(CNCCC(Cc2ccccc2)c2ccco2)cc1 (stereo not drawn),4.3,13.3,1.0,2.4,-7.7,6.9
CCCC(=O)Nc1ccc(C2C(=O)c3ccccc3C2=O)cc1,.,75.9*,-26.9,6.8,-7.0,27.6
Cc1ccc(C2c3[nH]c4ccccc4c3C[C@H]3C(=O)N(c4ccccc4C(=O)N4CCC[C@H]4C(=O)O)C(=O)N23)cc1 (stereo partly drawn),.,-1.0,13.4,-0.3,-14.2,1.3
CCN(CC)S(=O)(=O)c1cc(NC(=O)C2CCN(c3ncnc4sc(C)c(C)c34)CC2)ccc1Cl,.,40.1,64.3*,.,96.8*,-6.8
CC(=O)Nc1nc2cc(N)ccc2s1,.,9.7,7.2,.,-11.2,.
COCCCn1c(SCC(=O)NC2CCCCC2)nc2ccccc2c1=O,.,1.6,-28.0,-1.2,-5.4,4.0
COc1ccc(C(=O)Nc2cccc(OC)c2)cc1,46.3,53.4*,-78.2,5.2,-1.4,11.4
CC(C(Sc1ccccc1N)c1ccccc1)[N+](=O)[O-] (stereo not drawn),17.1,10.5,55.0*,-0.1,-25.1,1.0
SMILES,PPC-1+TRAIL kill,TRAIL sens C8,TROY NFkB inh,HSP90 refold inh,TWEAK-Fn14 inh,Platelet DG rel
CCOc1cc(/C=C2\CCC/C(=C\c3cc(Cl)c(O)c(OCC)c3)C2=O)cc(Cl)c1O,20.5,2.7,61.5*,2.3,76.6*,12.8
Cc1nc(C(F)(F)F)ccc1C(=O)N1CCCC1(C)C(=O)NCC(C)C (stereo not drawn),.,-19.3,-0.7,.,4.6,.
Cc1ccc(-c2nc3cc(C)ccc3o2)cc1,31.3,53.8*,65.3*,13.0,84.3*,-3.6
CC(C)C[C@H]1CNC(=O)C(=O)N1C[C@@H]1CCCN1C[C@H](Cc1ccccc1)N1C[C@H](Cc2ccccc2)N(CC2CCCCC2)C(=O)C1=O,.,10.7,12.8,.,-16.5,.
Cc1cccn2cc(-c3ccc(NC(=O)Cc4ccccc4)cc3)nc12,22.9,-0.7,89.5*,-0.1,-23.7,1.5
O=c1[nH]c(Nc2ccccn2)cc2ccccc12,.,-6.2,-15.4,.,13.5,2.5
COc1cc(/C=C/C(=O)c2ccc(C)cc2)ccc1OCC#N,10.1,12.6,-9.6,-0.6,86.6*,-32.9
COc1ccc(NC(=O)c2cc(S(=O)(=O)N3CCOCC3)cn2C)c(OC)c1,.,-14.4,0.9,-3.5,10.8,59.2*
COc1ccc(/C=N/NC(=O)c2cc(-c3ccc4c(c3)OCO4)n[nH]2)cc1OC,22.7,5.3,-28.1,-0.6,52.4*,-3.9
CC(=O)C1=CCC(c2ccc(F)cc2)N(S(=O)(=O)c2ccc(C)cc2)C1 (stereo not drawn),.,15.3,12.3,.,0.1,.
Cc1ccc(SCC(=O)NC2CCCCCC2)cc1,.,-24.9,-49.8,-0.7,-18.0,-2.3
c1ccc(-c2cc3cc4c(cc3cn2)OCO4)cc1,.,50.7*,-32.9,.,27.9,.
Cc1ccc(N2C(N)=NC(N)=NC2(C)C)c(C)c1,-29.6,72.2*,6.6,-0.3,-3.9,5.1
CCN(c1ccccc1)S(=O)(=O)c1cc(C(=O)Nc2cccc(Cl)c2)ccc1F,-4.2,19.6,46.2,2.5,67.5*,2.8
COc1cc(NC(=S)N2CCCC(CO)C2)cc(OC)c1 (stereo not drawn),10.1,-5.4,-36.8,-0.5,61.7*,-0.2
Cn1c(CC(=O)Nc2ccc(Cl)c(Cl)c2)nnc1SCC(=O)N1CCN(c2ccccc2)CC1,5.5,1.0,28.7,1.4,50.5*,0.5
O=C(CN1C(=O)COc2ccc(Cl)cc21)Nc1nccs1,.,-2.6,7.9,.,-10.5,.
CCOc1ccc(NC(=O)Cc2ccc(S(=O)(=O)N3CCCCC3)cc2)cc1OCC,.,-8.4,14.2,.,1.4,.
COc1cccc(-c2cc(N3CCN(C(=O)c4ccoc4)CC3)n3nc(-c4cccc(Cl)c4)cc3n2)c1,.,48.3,0.0,.,14.1,.
COc1ccccc1CNc1ccc2c(c1)CCC2,.,-0.1,47.2,-1.5,65.5*,0.8
